Data: the supplement of paper PMC11732987, “Enantioselective OTUD7B fragment discovery through chemoproteomics screening and high-throughput optimisation” (Communications Chemistry, 2025)

Columns and labels:
Test in all cases: log2 ratio of Biotin-Ahx-Ub-VS probe labelling (fragment/DMSO); higher = less target engagement (more negative = stronger competition), active = hit call of the paper (q ≤ 0.05, log2 ratio ≤ -1)
Settings in all cases: compound concentration: 200 uM; treatment time: 3 h
USP19 = target: T1, USP19 (UniProt O94966)
T1 sequence (whole entry): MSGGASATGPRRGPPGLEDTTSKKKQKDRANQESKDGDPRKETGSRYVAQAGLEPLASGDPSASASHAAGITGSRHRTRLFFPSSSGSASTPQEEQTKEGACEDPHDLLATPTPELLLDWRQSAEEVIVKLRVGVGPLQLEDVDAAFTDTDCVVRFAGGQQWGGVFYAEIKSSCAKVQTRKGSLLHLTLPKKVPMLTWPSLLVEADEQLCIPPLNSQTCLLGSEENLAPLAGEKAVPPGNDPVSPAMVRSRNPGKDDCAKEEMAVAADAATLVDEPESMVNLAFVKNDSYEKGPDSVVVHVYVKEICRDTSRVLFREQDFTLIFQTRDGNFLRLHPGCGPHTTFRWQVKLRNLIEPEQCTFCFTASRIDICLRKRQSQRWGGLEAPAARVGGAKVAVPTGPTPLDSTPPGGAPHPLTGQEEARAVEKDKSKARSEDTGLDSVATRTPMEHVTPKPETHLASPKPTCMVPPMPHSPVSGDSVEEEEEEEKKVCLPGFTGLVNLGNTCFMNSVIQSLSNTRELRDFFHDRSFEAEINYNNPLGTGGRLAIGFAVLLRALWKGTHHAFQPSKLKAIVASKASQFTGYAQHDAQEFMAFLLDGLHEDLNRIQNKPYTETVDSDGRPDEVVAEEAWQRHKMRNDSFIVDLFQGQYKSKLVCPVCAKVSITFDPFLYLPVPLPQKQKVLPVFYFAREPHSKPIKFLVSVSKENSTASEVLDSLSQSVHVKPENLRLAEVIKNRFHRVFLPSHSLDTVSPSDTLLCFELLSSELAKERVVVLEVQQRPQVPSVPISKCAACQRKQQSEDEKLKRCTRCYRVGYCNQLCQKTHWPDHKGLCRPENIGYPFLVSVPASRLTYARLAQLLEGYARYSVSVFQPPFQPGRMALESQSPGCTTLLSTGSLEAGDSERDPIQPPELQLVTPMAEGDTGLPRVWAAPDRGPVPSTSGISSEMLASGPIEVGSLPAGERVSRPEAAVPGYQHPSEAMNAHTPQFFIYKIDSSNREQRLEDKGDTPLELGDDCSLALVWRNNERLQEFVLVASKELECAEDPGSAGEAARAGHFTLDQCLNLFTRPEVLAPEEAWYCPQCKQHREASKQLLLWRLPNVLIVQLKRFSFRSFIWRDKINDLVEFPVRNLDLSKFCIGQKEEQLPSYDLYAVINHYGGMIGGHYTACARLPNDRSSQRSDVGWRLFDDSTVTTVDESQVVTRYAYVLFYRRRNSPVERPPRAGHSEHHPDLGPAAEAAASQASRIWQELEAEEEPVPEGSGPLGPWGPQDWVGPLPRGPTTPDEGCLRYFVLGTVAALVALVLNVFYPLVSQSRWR
Outline: (§1)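 Each value is an average log2 ratio of fragment to vehicle, tested by unpaired t-test. The underlying Spectronaut label-free quantities were global-median-normalised, and only proteins with ≥2 unique peptides were included. Triplicate HEK293T lysate samples (495 µg) were exposed to fragment at 200 µM or vehicle for 3 h, then to Biotin-Ahx-Ub-VS at 0.5 µM final for 1 h, before NeutrAvidin enrichment of labelled DUBs, LysC and trypsin digestion, and diaPASEF LC-MS/MS.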

USP24 = USP24 (UniProt Q9UPU5)
Sequence of USP24 (Q9UPU5 whole entry): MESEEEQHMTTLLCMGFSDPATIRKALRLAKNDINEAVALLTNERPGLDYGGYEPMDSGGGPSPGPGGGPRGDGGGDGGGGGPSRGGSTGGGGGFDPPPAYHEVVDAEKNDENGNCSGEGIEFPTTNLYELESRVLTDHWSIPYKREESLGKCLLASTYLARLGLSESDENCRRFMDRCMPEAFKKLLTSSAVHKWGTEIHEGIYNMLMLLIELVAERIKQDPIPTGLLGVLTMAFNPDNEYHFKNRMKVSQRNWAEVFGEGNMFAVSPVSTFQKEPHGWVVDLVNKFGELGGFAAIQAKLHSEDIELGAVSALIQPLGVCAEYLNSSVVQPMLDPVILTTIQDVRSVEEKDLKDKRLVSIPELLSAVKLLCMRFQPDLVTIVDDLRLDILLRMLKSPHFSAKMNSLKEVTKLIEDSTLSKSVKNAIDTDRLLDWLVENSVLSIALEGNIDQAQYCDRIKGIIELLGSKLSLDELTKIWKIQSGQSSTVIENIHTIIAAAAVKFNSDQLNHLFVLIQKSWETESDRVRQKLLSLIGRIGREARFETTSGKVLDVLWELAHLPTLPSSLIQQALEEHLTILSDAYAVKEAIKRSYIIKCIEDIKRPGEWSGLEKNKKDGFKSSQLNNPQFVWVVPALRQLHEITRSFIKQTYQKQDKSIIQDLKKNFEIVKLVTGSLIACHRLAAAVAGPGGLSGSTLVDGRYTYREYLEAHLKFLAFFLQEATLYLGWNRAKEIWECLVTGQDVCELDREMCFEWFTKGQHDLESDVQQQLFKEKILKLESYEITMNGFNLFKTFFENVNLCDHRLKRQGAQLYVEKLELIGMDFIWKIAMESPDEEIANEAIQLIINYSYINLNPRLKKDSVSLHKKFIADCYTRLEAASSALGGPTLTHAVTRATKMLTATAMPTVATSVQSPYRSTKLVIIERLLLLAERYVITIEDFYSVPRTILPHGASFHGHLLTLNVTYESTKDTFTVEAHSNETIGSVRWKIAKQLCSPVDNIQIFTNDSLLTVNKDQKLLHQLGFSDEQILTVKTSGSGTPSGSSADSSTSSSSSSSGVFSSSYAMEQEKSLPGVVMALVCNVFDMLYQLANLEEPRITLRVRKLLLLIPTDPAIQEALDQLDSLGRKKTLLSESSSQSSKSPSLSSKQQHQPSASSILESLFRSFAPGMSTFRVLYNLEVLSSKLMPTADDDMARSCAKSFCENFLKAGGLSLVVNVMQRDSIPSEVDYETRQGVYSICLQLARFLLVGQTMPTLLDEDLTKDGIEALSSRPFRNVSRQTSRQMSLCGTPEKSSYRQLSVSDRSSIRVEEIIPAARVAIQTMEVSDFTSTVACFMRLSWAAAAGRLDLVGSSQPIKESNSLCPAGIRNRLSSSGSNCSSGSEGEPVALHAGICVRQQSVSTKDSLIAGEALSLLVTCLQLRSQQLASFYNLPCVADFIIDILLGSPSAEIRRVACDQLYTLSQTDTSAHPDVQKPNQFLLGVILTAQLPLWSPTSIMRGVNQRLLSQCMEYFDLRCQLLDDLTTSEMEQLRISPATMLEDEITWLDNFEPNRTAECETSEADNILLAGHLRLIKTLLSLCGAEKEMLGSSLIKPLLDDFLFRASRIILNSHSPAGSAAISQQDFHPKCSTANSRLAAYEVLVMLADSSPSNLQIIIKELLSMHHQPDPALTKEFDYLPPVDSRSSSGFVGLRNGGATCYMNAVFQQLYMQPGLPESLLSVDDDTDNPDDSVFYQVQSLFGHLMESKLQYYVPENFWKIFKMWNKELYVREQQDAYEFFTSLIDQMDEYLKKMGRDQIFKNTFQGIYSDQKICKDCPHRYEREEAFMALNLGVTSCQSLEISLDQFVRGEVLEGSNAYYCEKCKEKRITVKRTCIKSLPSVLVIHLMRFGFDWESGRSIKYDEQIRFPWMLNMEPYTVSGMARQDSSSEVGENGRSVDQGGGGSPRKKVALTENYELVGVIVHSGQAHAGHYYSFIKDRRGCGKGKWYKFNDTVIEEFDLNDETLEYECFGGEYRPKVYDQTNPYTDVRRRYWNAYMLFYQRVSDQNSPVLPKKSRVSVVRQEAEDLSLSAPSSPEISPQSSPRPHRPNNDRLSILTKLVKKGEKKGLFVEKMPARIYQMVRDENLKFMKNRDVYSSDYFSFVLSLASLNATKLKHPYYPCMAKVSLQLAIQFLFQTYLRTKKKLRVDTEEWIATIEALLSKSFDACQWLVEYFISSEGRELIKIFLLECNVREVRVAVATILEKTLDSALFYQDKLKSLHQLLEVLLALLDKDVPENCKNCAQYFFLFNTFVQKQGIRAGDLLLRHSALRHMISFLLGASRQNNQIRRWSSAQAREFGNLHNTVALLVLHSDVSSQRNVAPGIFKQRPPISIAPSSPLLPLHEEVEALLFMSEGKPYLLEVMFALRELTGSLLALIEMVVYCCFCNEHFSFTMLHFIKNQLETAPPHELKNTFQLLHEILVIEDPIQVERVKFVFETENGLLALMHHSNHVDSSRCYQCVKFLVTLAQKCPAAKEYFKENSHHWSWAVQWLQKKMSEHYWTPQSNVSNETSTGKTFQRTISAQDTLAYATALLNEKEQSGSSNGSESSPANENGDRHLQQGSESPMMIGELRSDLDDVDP
Outline: as §1

USP25 = target: T2, USP25 (UniProt Q9UHP3)
T2 sequence (whole entry): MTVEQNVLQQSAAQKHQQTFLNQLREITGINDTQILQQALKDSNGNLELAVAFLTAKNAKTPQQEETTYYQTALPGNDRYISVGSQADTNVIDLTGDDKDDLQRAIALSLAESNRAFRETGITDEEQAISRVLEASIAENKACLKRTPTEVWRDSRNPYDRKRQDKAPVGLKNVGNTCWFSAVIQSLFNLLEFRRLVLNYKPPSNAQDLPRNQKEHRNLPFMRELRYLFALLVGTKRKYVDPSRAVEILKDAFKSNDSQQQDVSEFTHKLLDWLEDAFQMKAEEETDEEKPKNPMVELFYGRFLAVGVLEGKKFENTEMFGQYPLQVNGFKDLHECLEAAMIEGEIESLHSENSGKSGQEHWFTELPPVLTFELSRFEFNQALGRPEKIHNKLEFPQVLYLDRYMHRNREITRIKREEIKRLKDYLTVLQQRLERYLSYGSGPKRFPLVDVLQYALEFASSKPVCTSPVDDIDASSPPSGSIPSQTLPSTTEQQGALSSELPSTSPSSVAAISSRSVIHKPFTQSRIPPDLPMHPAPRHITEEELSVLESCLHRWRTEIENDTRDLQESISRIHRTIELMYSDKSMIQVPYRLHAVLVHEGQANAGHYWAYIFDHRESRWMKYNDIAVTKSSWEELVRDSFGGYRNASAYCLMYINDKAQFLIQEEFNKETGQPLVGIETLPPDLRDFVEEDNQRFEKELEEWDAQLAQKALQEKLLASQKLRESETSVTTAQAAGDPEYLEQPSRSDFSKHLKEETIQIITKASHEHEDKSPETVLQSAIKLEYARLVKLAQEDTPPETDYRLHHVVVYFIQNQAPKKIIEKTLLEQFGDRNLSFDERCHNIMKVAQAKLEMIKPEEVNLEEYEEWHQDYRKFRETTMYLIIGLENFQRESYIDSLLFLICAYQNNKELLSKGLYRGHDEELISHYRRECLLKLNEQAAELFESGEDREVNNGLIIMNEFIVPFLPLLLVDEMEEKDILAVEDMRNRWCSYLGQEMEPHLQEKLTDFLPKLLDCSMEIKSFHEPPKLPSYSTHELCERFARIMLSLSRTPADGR
Outline: as §1

USP28 = target: T3, USP28 (UniProt Q96RU2)
T3 sequence (whole entry): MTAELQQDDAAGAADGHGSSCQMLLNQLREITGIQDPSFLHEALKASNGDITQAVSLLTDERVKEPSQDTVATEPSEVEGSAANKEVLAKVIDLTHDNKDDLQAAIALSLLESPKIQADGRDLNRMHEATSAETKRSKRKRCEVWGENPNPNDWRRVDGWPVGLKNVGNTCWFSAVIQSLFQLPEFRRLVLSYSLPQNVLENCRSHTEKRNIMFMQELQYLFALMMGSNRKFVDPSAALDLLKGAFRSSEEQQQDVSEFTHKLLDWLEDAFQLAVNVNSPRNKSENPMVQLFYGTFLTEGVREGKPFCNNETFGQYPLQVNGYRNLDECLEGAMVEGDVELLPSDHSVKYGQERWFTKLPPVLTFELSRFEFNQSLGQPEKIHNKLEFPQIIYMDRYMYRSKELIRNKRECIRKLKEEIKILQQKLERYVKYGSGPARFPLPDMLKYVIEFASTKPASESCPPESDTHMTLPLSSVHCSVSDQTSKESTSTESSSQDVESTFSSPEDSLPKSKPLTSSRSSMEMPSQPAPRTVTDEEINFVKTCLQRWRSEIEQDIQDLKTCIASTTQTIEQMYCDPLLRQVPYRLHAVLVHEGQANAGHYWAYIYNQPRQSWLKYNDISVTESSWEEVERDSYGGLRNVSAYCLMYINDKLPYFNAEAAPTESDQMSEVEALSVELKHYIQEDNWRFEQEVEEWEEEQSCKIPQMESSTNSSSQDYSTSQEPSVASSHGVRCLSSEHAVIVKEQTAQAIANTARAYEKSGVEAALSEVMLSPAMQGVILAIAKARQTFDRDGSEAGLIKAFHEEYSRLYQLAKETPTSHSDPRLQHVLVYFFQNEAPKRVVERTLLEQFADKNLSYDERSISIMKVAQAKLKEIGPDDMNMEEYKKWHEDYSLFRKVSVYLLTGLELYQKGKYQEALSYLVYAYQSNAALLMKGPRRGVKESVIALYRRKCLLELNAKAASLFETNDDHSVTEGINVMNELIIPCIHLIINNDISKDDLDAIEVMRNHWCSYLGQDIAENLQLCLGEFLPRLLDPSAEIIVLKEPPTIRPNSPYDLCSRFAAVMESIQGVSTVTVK
Outline: as §1

Measured: log2 ratio of Biotin-Ahx-Ub-VS probe labelling

Cc1n[nH]c(=O)c2c(NC(=O)CCl)oc(C)c12
inactive: USP19 -0.168 | USP24 -0.0362 | USP25 0.114 | USP28 -0.11
